{
  "source": "PubChem BioAssay (NCI)",
  "note": "This is part of a sample that, as a whole, favours compounds with a hit. Of some 83,000 tested, about 20% had one in any assay.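 Activity criterion: percent growth below 10, measured after cells in 96-well plates were exposed to a single compound concentration for 48 hours.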 Unmarked numbers belong to inactive results. Activity calls are given as the source filed them.",
  "data": [
    {"system": "HOP-62 NSCLC", "assay": "NCI-60 one-dose screen, 48 h (100 = growth as untreated, 0 = no growth, -100 = all killed)", "settings": "10 µM unless noted", "experimental": "Growth inhibition of the HOP-62 human Non-Small Cell Lung tumor cell line is measured as a screen for anti-cancer activity. Cells are grown in 96 well plates and exposed to the test compound for 48 hours. Compounds are tested at a single concentration, which is 10^-5 M for most compounds. The reported endpoint is percent growth (GI% or GIPRCNT), where numbers from 0 - 100% represent growth inhibition, and numbers from -100% - 0 represent cell death. For example, a value of 40 represents 60% growth inhibition. A value of 0 means no net growth occurred over the course of the experiment. A value of -40 indicates 40% of cells at the beginning of the experiment died by the end of the experiment. A value of -100 means all cells are dead at the end of the experiment.\nNCI-60 Human Tumor Cell Lines Screen was performed using the standard one-dose NCI protocol, which is described in more detail at https://dtp.cancer.gov/discovery_development/nci-60/default.htm.\nCompounds with GIPRCNT values below 10 were considered active. Activity score was based on GIPRCNT using the following formula: […]\nScore is 0 for GIPRCNT values of 100 or above, 50 for GIPRCNT values of 0, and 100 for GIPRCNT values of -100.", "values": [
      {"smiles": "COc1ccc([N+](=O)[O-])c(S(=O)(=O)c2ccc(Cl)cc2)n1", "growth": "95.2%"},
      {"smiles": "COC(=O)C1(NC(=O)CNC(=O)OCc2ccccc2)CCCC1", "growth": "111%"},
      {"smiles": "COc1ccc2c(c1)CC/C(=C\\c1ccc(OCC(=O)Nc3nc4ccccc4s3)cc1)C2=O", "growth": "83.2%"},
      {"smiles": "CCOC(CNCc1cc(C)c2[nH]c3ccccc3c2c1C)OCC", "growth": "98.1%"},
      {"smiles": "CC[C@@H](C)/C=C(C)/C=C/C(O)=C1\\C(=O)N[C@@H](Cc2ccc(OC(=O)[C@@](OC)(c3ccccc3)C(F)(F)F)cc2)C1=O", "growth": "110%"},
      {"smiles": "Cc1sc2nc3c4ccccc4c(NCCCN(C)C)nn3c(=O)c2c1C", "growth": "61.7%"},
      {"smiles": "O=C(CNC(=O)c1cccc2ccccc12)Nc1ccccc1Oc1ccc(O)cc1", "growth": "35.7% [5 µM]"},
      {"smiles": "CCN(CC)CCCCCCCNc1c2ccc(Cl)cc2nc2ccc(OC)cc12", "growth": "-49.2% (active)"},
      {"smiles": "CN(C)CCC(=O)Nc1ccc(-n2cc(-c3cccc(NC(=S)Nc4cccc(-c5cn(-c6ccc(NC(=O)CCN(C)C)cc6)nn5)c4)c3)nn2)cc1", "growth": "105%"},
      {"smiles": "COc1cc(/C=N/OC(=O)Nc2ccccc2)cc(OC)c1OC", "growth": "93.9%"},
      {"smiles": "c1ccc2nc(N/N=C3\\CCCCC3C3CCCCC3)ccc2c1", "note": "(stereo not given)", "growth": "8.28% (active)"},
      {"smiles": "COc1ccc(-c2nc3sc4c(c3c(=O)[nH]2)CCCCCC4)cc1", "growth": "36.2%"},
      {"smiles": "COc1ccc(C2=NN(C(C)=O)C(c3c(C)nn(-c4ccccc4)c3N3CCOCC3)C2)cc1", "note": "(stereo not given)", "growth": "87.9%"},
      {"smiles": "CCOC(=O)C1=CCC(n2cc(C)c(=O)[nH]c2=O)O1", "note": "(stereo not given)", "growth": "104%"},
      {"smiles": "Cc1nn(-c2nc3ccccc3s2)c(C)c1Oc1ccccc1O", "growth": "53.3%"},
      {"smiles": "O=C(N/N=C/c1cccc([N+](=O)[O-])c1)c1ccc(Br)o1", "growth": "106%"},
      {"smiles": "CCN(CC)c1ccc(/C=C/C(=O)c2cccc(NS(C)(=O)=O)c2)cc1", "growth": "42.6%"},
      {"smiles": "COc1cc(/C=C2\\SC(N3CCCCC3)=NC2=O)ccc1OCCCCCCOc1ccc(/C=C2\\SC(N3CCCCC3)=NC2=O)cc1OC", "growth": "6.62% (active)"},
      {"smiles": "CC(C)N(Cc1ccccc1)c1c(Cl)ssc1=O", "growth": "113%"},
      {"smiles": "CCSCC1CC(O)(c2ccccc2)C(c2ccccc2)C(c2ccc(Cl)cc2)O1", "note": "(stereo not given)", "growth": "16.4%"},
      {"smiles": "COc1cnc2c(c1)C(=O)c1c-2n(CCCN2CCNCC2)c(=O)c2cc(F)ccc12", "growth": "-8.55% (active)"},
      {"smiles": "N#CC(C#N)C(C#N)C#N", "growth": "90.9%"},
      {"smiles": "CCOC(=O)C1C(=O)NC(C(=O)OCC)(C(=O)OCC)C1CC", "note": "(stereo not given)", "growth": "109%"},
      {"smiles": "N=C1c2nc3n(c2C(=O)c2nc4n(c21)CCCCC4)CCCCC3", "growth": "122%"},
      {"smiles": "CC(NC(=O)Oc1cccc2ccccc12)c1ccccc1", "note": "(stereo not given)", "growth": "100%"},
      {"smiles": "COc1c(O)cc2c(c1CC=C(C)C)OC(=O)c1c(cc(O)c(CC=C(C)C)c1O)O2", "growth": "6.39% (active)"},
      {"smiles": "CCSc1nc(-c2cccs2)n2nc(-c3ccco3)cc2n1", "growth": "101%"},
      {"smiles": "CCNCCCn1c2c(c3ccc(F)cc3c1=O)C(=O)c1cc(OC)cnc1-2", "growth": "-29% (active)"},
      {"smiles": "O=C1C=CC(=O)N1c1ccccc1N1C(=O)C=CC1=O", "growth": "94.5%"},
      {"smiles": "C=C1CC[C@@H]2[C@](C)(COC(C)=O)[C@H](OC(C)=O)CC[C@@]2(C)[C@@H]1CC(NCc1ccccc1)C1=CCOC1=O", "note": "(stereo not given in full)", "growth": "89%"},
      {"smiles": "CCSc1ncc(Br)c(Sc2nc(N)nc3nc[nH]c23)n1", "growth": "31.8%"},
      {"smiles": "CC1CC=CCC1C1OCC(C)(C)CO1", "note": "(stereo not given)", "growth": "89.3%"},
      {"smiles": "Cc1cc2c(cc1C)[n+](Cc1ccc3ccccc3c1)cn2Cc1ccc2ccccc2c1", "growth": "-73% (active)"},
      {"smiles": "C[C@@H]1CN(c2nc3c(cc2F)c(=O)c(C(=O)O)cn3C(C)(C)C)C[C@H](C)N1", "growth": "98.5%"},
      {"smiles": "CC(C)Sc1nc(Cl)c(C#N)c(-c2ccc(F)cc2)n1", "growth": "109%"},
      {"smiles": "Cc1ccc(-c2csc(N)n2)cc1", "growth": "110%"},
      {"smiles": "COc1ccccc1NC(=O)c1sc2nc3c(cc2c1N)C(=O)CCC3", "growth": "100%"},
      {"smiles": "Cc1ccc(/C=C/C(=O)c2ccc(F)cc2)s1", "growth": "103%"},
      {"smiles": "CCN(CC)CCOCC[C@H]1CC[C@H]2[C@@H]3[C@H](C)Cc4cc(OS(N)(=O)=O)ccc4[C@H]3CC[C@]12C", "growth": "-96.7% (active)"},
      {"smiles": "CC(=O)[C@H]1CC[C@H]2[C@@H]3C[C@H](C)C4=CC(=O)CC[C@]4(C)[C@H]3C(=O)C[C@]12C", "growth": "99.1%"}
    ]}
  ]
}
